PubChem BioAssay
Active and inactive are the calls of the source.

Tests used:
[1] = system: Human papillomavirus type 1a protein E7 (residues 44-93); experiment: HPV1a E7 fragment binders on microarrays, primary screen, biochemical, small-molecule microarray, residues 44-93, 635 nm fluorescence (AID 1108); details: small-molecule microarray binding, fluorescence 635 nm; higher = more signal;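 also: E7 fragment applied at 1 µg/mL in TBST for 1 h at 4 C; score combines spot fluorescence with its signal to noise ratio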
[2] = modulators of HCV replicon luciferase signal, primary screen, HCV replication inhibitor project, Huh7 cells, luciferase reporter (AID 1109); details: 48 h, higher = more signal;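 also: huh7 hepatoma cells harbouring a luciferase neomycin HCV replicon reporter; luciferase luminescence as measure of HCV replicon replication; test concentration not given here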
[3] = molecular target: Left-right determination factor 2 (Homo sapiens) (UniProt O00292); experiment: LEFTY2 binders on small-molecule microarrays, primary screen, biochemical, small-molecule microarray, 635 nm fluorescence scan (AID 1110); details: LEFTY2 binding, higher = more signal
[4] = molecular target: Calmodulin-1 (Homo sapiens) (UniProt P0DP23); experiment: CALM1 binders on microarrays, EGTA buffer, profiling panel, biochemical, small-molecule microarray, Cy5-labelled CALM1 (AID 1111); details: Cy5-CALM1 binding fluorescence, higher = more signal;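 also: labelled calmodulin applied in Tris saline Tween buffer holding calcium plus EGTA and DTT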
[5] = molecular target: Calmodulin-1 (Homo sapiens) (UniProt P0DP23); experiment: calcium-bound CALM1 binders on microarrays, profiling panel, artefact control for SMM control-protein annotation, biochemical, small-molecule microarray, Cy5-labelled CALM1, plus calcium (AID 1112); details: Cy5-CALM1 binding fluorescence, higher = more signal;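 also: score merges spot fluorescence with signal to noise from triplicate slides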
[6] = small-molecule microarray binders of probe aWnt5a, primary screen, biochemical, biotinylated probe, 635/667 nm fluorescence (AID 1113); details: higher = more signal;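 also: score merges 667 nm fluorescence intensity with signal-to-noise per printed feature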
[7] = small-molecule microarray binders of probe aShh, primary screen, biochemical, biotinylated probe, 635/667 nm fluorescence (AID 1114); details: higher = more signal;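 also: probe is biotin-labelled aShh protein from a stem cell growth factor screen; measures binding of labelled protein to compounds printed on the slide; score merges feature fluorescence at 667 nm with signal-to-noise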
[8] = small-molecule microarray binders of probe aNog, primary screen, biochemical, biotinylated probe, 635/667 nm fluorescence (AID 1115); details: higher = more signal;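 also: probe is biotinylated aNog protein used at 0.15 µg/mL for 1 h at 4 C; z-score combines 667 nm fluorescence of each spot with its signal to noise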
[9] = molecular target: Torsin-1A-interacting protein 1 (Homo sapiens) (UniProt Q5JTV8); experiment: LAP1 binders from COS7 cell lysate, primary screen, small-molecule microarray, 635/667 nm fluorescence (AID 1116); details: COS7-hLAP1 lysate binding, 635 nm fluorescence, higher = more signal
[10] = molecular target: Alpha-bungarotoxin (Bungarus multicinctus) (UniProt P60615); experiment: alpha-bungarotoxin binders on microarray, profiling panel, artefact control for SMM control protein annotation, biochemical, small-molecule microarray, Alexa647 label, 635/667 nm fluorescence (AID 1117); details: alpha-BTX-A647 binding fluorescence, higher = more signal
Albumin (Bos taurus) = Albumin (Bos taurus) (UniProt P02769); experiment: bovine serum albumin binders on microarray, profiling panel, artefact control for SMM control protein annotation, biochemical, small-molecule microarray, Alexa647 label, 635/667 nm fluorescence (AID 1118); details: BSA-A647 binding, fluorescence 635 nm, higher = more signal;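 also: score merges 667 nm emission intensity and signal-to-noise per printed compound spot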
[11] = small-molecule microarray binders of probe aXIP, primary screen, biochemical, NeuroSMM set, 635/667 nm fluorescence (AID 1119); details: higher = more signal, called active from +8 up or from −8 down;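 also: probe is the protein aXip251-270 applied at 1 µg/mL to compound-printed slides; binding of probe to printed compounds measured as 667 nm fluorescence plus signal to noise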
[12] = small-molecule binders of probe aNOTCH3, primary screen, biochemical, small-molecule microarray, 635/667 nm fluorescence (AID 1120); details: higher = more signal;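 also: probe is a biotin-tagged antibody raised against NOTCH3 rather than NOTCH3 protein; score merges spot fluorescence near 667 nm with spot signal to noise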
[13] = small-molecule binders of probe aNOTCH2, primary screen, biochemical, small-molecule microarray, 635/667 nm fluorescence (AID 1121); details: higher = more signal;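 also: score merges feature fluorescence read at 667 nm with its signal to noise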
[14] = molecular target: Carbonic anhydrase 2 (Homo sapiens) (UniProt P00918); experiment: CAII small-molecule binders, profiling panel, biochemical, small-molecule microarray, Alexa647-labelled CAII (AID 1122); details: CAII-A647 binding fluorescence, higher = more signal
[15] = COS7 lysate on small-molecule microarray, probe aHis, 635 nm (AID 1123); details: COS7 cell lysate, fluorescence, higher = more signal;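 also: z-score combines 667nm fluorescence intensity with signal-to-noise per printed compound spot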
[16] = compound binding in COS7 lysate, probe aLAP1, primary screen, cell lysate, small-molecule microarray (AID 1124); details: probe aLAP1, fluorescence, higher = more signal;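 also: lysate comes from COS7 cells expressing LAP1 and is applied at 0.3 µg/mL; score merges spot fluorescence near 667 nm with signal-to-noise over triplicate slides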
Sam68 (KHDRBS1) = experiment: Sam68 small-molecule binders, primary screen, biochemical, small-molecule microarray, 635 nm fluorescence (AID 1125); details: small-molecule microarray binding, higher = more signal;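 also: score merges 667 nm channel intensity with signal to noise over triplicate slides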
[17] = system: Chordin-like protein 2 (CHRDL2); experiment: CHRDL2 small-molecule binders, primary screen, biochemical, small-molecule microarray, 635 nm fluorescence (AID 1126); details: small-molecule microarray binding, fluorescence 635 nm; higher = more signal;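 also: printed compound slides probed with Chrdl2 protein at 4 µg/mL for 1 h at 4 C; score merges 667 nm emission intensity with signal to noise over three replicate slides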
[18] = molecular target: Concanavalin-A (Canavalia ensiformis) (UniProt P02866); experiment: ConA small-molecule binders, primary screen, artefact control for SMM control protein annotation, biochemical, small-molecule microarray, Alexa647 label, 635 nm (AID 1127); details: ConA-A647 binding fluorescence, higher = more signal;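 also: z combines 667 nm emission intensity with signal-to-noise across three replicate slides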
Sequence of Concanavalin-A (Canavalia ensiformis) (P02866 whole entry, looked up): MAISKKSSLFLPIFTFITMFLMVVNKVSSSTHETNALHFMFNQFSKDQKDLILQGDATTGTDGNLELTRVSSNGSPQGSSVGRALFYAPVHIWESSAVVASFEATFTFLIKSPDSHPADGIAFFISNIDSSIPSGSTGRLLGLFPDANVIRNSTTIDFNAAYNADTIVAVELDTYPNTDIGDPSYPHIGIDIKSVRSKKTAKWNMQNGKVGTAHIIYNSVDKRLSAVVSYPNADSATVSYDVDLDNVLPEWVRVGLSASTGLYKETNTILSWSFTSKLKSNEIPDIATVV

Sequence of Alpha-bungarotoxin (Bungarus multicinctus) (P60615 whole entry, looked up): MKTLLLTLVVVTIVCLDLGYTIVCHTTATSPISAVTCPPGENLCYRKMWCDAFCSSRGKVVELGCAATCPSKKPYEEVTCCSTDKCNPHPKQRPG
Sequence of Albumin (Bos taurus) (P02769 whole entry, looked up): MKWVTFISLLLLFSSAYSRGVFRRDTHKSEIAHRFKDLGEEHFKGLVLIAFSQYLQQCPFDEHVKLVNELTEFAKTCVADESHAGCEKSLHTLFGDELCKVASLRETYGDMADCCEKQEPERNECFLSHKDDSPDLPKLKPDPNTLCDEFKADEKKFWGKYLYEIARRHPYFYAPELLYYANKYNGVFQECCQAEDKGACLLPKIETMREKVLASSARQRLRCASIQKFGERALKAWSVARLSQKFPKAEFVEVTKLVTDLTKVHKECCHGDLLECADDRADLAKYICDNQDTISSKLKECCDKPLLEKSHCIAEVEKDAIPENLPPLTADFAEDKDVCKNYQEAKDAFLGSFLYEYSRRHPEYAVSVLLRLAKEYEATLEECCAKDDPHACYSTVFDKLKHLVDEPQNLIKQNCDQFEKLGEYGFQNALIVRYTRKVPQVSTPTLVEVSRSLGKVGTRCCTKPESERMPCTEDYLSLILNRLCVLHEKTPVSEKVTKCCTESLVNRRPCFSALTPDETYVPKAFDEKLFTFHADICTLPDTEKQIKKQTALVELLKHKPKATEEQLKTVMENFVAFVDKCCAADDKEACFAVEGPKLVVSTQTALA
Sequence of Torsin-1A-interacting protein 1 (Homo sapiens) (Q5JTV8 whole entry, looked up): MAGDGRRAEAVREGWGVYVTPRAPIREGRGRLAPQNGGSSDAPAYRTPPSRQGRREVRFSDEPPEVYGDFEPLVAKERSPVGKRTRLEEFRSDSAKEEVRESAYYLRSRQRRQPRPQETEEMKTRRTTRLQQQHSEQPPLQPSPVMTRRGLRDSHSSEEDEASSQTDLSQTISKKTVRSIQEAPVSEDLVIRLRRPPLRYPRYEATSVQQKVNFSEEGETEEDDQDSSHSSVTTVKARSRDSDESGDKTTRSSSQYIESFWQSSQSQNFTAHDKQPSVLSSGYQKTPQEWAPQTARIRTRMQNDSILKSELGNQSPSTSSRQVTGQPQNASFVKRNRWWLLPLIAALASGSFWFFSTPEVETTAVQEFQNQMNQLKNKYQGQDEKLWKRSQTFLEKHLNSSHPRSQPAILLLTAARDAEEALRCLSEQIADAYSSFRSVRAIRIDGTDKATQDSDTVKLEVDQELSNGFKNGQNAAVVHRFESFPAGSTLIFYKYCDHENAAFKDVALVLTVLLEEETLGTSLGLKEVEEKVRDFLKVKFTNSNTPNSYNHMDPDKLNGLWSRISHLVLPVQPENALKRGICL
Sequence of Left-right determination factor 2 (Homo sapiens) (O00292 whole entry, looked up): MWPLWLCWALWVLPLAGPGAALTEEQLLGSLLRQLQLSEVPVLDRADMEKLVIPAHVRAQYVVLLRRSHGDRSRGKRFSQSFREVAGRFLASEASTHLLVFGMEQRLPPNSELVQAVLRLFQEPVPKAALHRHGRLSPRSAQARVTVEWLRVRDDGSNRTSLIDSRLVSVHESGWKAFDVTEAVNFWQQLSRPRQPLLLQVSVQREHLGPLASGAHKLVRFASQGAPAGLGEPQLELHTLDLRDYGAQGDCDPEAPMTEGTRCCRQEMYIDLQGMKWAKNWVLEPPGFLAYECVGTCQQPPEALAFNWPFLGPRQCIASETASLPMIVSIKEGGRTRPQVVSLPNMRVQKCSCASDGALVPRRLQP

SMILES | composite z-score [1] | z-score [2] | composite z-score [3] | composite z-score [4] | composite z-score [5] | composite z-score [6] | composite z-score [7] | composite z-score [8] | composite z-score [9] | composite z-score [10] | composite z-score (Albumin (Bos taurus)) | composite Z-score [11] | composite z-score [12] | composite z-score [13] | composite z-score [14] | composite z-score [15] | composite z-score [16] | composite z-score (Sam68 (KHDRBS1)) | composite z-score [17] | composite z-score [18]
CCCCCN1CC=CC23O[C@@H]4C=CCOC(=O)[C@@H]4[C@H]2C(=O)N(C(CO)C(C)C)[C@@H]3C1=O (stereo not given in full) | -0.516 | 0.245 | -0.518 | -0.385 | -1.07 | -0.176 | -0.276 | -0.254 | -0.0843 | -0.257 | 0.13 | 0.252 (inactive) | -0.0328 | -0.13 | 0.286 | -0.59 | 1.06 | -0.827 | -0.326 | 0.203
COCC(=C=CC[C@@H](O)c1ccccc1OCCO)CCO | 0.692 | -0.779 | -0.0632 | 0.0775 | 0.119 | -0.206 | 0.0796 | -0.333 | 0.416 | 0.113 | -0.0934 | 0.493 (inactive) | 0.0596 | -0.0811 | 0.763 | 0.994 | -0.0546 | 0.567 | 0.22 | -0.192
CCOC(=O)C[C@H]1[C@H](OC(=O)c2ccc(C(=O)c3ccccc3)cc2)[C@@H](NC(=O)c2ccc(-c3ccccc3)cc2)c2cc(OCCCO)ccc2N1C(=O)c1ccc2ccccc2n1 | 1.07 | -0.91 | 0.757 | -0.299 | -0.766 | 0.0835 | -0.317 | -0.621 | 0.249 | 0.774 | 0.0279 | 0.228 (inactive) | 0.0084 | -0.101 | 0.0886 | 0.71 | -0.142 | 1.31 | 0.611 | 0.844
CC(C)=CCCC(C)=CCON=C1[C@H]2CCn3c(=O)n(C)c(=O)n3[C@H]2[C@H](O)[C@@H]2O[C@H]12 | 1.32 | -0.621 | 0.692 | -0.257 | -0.845 | 0.188 | 0.131 | -0.0146 | 1.2 | -0.0134 | -0.286 | -0.0793 (inactive) | 0.0297 | -0.14 | 0.295 | 0.482 | 0.644 | 1.27 | 0.916 | 0.941
CN(C)c1ccc(C(O)C2C=CC3C(=O)N(c4ccccc4)C(=O)C3N2Nc2ccccc2F)cc1 (stereo not given) | 1.31 | -0.369 | -0.633 | 0.104 | -0.472 | -0.0685 | 0.275 | 0.471 | 0.838 | 0.738 | 0.62 | -0.122 (inactive) | 0.134 | 0.0605 | 0.522 | 1.11 | -0.301 | 0.87 | -0.371 | 0.676
